These results are taken from PubChem BioAssay (NCATS).

Assay [1] in a line: qHTS of pediatric cancer cell lines to identify multiple opportunities for drug repurposing: Primary screen for SJ-GBM2 cells (AID 1347091). Note: potency is the fitted concentration of half-maximal effect. The gist of the method:
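Viability measured as metabolically active cells via CellTiter-Glo luminescence following 48 hours of compound exposure, 11-point dilutions in confirmatory testing. 500-1,000 cells/well plated 5 hours before dosing; controls were DMSO and 2.3 µM bortezomib.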
In general terms: In qHTS, concentration-response curves come from the screen itself.

Assay [2] can be described thus: qHTS of pediatric cancer cell lines to identify multiple opportunities for drug repurposing: Primary screen for A673 cells (AID 1347092). Note: nearly all actives have a fitted effect of over 45% in size. Note: potency is the fitted concentration of half-maximal effect. The method, boiled down:
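Cell viability of A673 measured by CellTiter-Glo ATP luminescence after 48 hours compound exposure. Dilution series spanned 0.78 nM to 46 µM (MIPE, 11-point) or 0.59 nM to 46 µM (NPC, 8-point); bortezomib 2.3 uM positive control.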

Assay [3] is described as follows: qHTS of pediatric cancer cell lines to identify multiple opportunities for drug repurposing: Primary screen for BT-37 cells (AID 1347094). Note: potency is the fitted concentration of half-maximal effect. The gist of the method: (§1)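 Viability was measured as metabolically active cells after 48 hours of treatment, read by CellTiter-Glo luminescence. Compounds were tested at multiple final concentrations, giving concentration-response curves.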

A short description of assay [4]: qHTS of pediatric cancer cell lines to identify multiple opportunities for drug repurposing: Primary screen for NB-EBc1 cells (AID 1347095). Note: potency is the fitted concentration of half-maximal effect. The method, boiled down: as §1
Assay [5] is described as follows: qHTS of pediatric cancer cell lines to identify multiple opportunities for drug repurposing: Primary screen for U-2 OS cells (AID 1347096). Note: nearly all actives have a fitted effect of over 50% in size. Note: potency is the fitted concentration of half-maximal effect. The method, boiled down:
(§2)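 Viability after 48 h compound treatment at 37C, 500-1,000 cells/well, read as ATP luminescence with CellTiter-Glo. Primary screens used 11-point (MIPE, 0.78 nM-46 µM) or 8-point (NPC, 0.59 nM-46 µM) final concentrations; follow-up screens used 11-point dilutions.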

Assay [6] is described as follows: qHTS of pediatric cancer cell lines to identify multiple opportunities for drug repurposing: Primary screen for Saos-2 cells (AID 1347097). Note: nearly all actives have a fitted effect of over 40% in size. Note: potency is the fitted concentration of half-maximal effect. The method, boiled down: as §1
A short description of assay [7]: qHTS of pediatric cancer cell lines to identify multiple opportunities for drug repurposing: Primary screen for SK-N-SH cells (AID 1347098). Note: nearly all actives have a fitted effect of over 65% in size. Note: potency is the fitted concentration of half-maximal effect. The method, boiled down: (§3)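 Cells (500-1,000/well) rested 5 h, then received compounds for 48 h; metabolically active cells were measured by CellTiter-Glo luminescence. Final concentrations spanned up to 46 µM (MIPE, 11-point) or 0.59 nM-46 µM (NPC, 8-point) in primary screens, 11-point in follow-ups.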

The nature of assay [8]: qHTS of pediatric cancer cell lines to identify multiple opportunities for drug repurposing: Primary screen for NB1643 cells (AID 1347099). Note: nearly all actives have a fitted effect of over 50% in size. The method, boiled down:
as §1

Assay [9] is described as follows: qHTS of pediatric cancer cell lines to identify multiple opportunities for drug repurposing: Primary screen for LAN-5 cells (AID 1347100). Note: potency is the fitted concentration of half-maximal effect. The gist of the method: as §2
Assay [10] is described as follows: qHTS of pediatric cancer cell lines to identify multiple opportunities for drug repurposing: Primary screen for BT-12 cells (AID 1347101). Note: nearly all actives have a fitted effect of over 25% in size. Note: potency is the fitted concentration of half-maximal effect. The gist of the method: as §3
Assay [11] can be described thus: qHTS of pediatric cancer cell lines to identify multiple opportunities for drug repurposing: Primary screen for Rh18 cells (AID 1347102). Note: nearly all actives have a fitted effect of over 65% in size. Note: potency is the fitted concentration of half-maximal effect. The method, boiled down:
as §2

Assay [12] can be described thus: qHTS of pediatric cancer cell lines to identify multiple opportunities for drug repurposing: Primary screen for OHS-50 cells (AID 1347103). Note: nearly all actives have a fitted effect of over 40% in size. Note: potency is the fitted concentration of half-maximal effect. The gist of the method:
as §3

Assay [13] is described as follows: qHTS of pediatric cancer cell lines to identify multiple opportunities for drug repurposing: Primary screen for RD cells (AID 1347104). Note: nearly all actives have a fitted effect of over 55% in size. Note: potency is the fitted concentration of half-maximal effect. The gist of the method: as §1
The nature of assay [14]: qHTS of pediatric cancer cell lines to identify multiple opportunities for drug repurposing: Primary screen for MG 63 (6-TG R) cells (AID 1347105). Note: nearly all actives have a fitted effect of over 50% in size. The method, boiled down: as §1
A short description of assay [15]: qHTS of pediatric cancer cell lines to identify multiple opportunities for drug repurposing: Primary screen for control Hh wild type fibroblast cells (AID 1347106).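 Note: series mostly up to about 46 µM; a drop in luminescence marks cytotoxicity and a rise apparent proliferation; nearly all actives have a fitted effect of over 55% in size.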 The gist of the method: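 Cells (500-1,000/well) in growth media were settled 5 h at 37 degrees C, then given compounds for 48 h. Viability was read as CellTiter-Glo luminescence. Primary runs used MIPE at 11 points (0.78 nM-46 µM) and NPC at 8 points (0.59 nM-46 µM); follow-ups used 11 points.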

Assay [16] is described as follows: qHTS of pediatric cancer cell lines to identify multiple opportunities for drug repurposing: Primary screen for Rh30 cells (AID 1347107). Note: nearly all actives have a fitted effect of over 75% in size. Note: potency is the fitted concentration of half-maximal effect. The gist of the method:
as §2

Assay [17] can be described thus: qHTS of pediatric cancer cell lines to identify multiple opportunities for drug repurposing: Primary screen for Rh41 cells (AID 1347108). Note: nearly all actives have a fitted effect of over 70% in size. Note: potency is the fitted concentration of half-maximal effect. The gist of the method:
as §1

Assay [18] can be described thus: qHTS of pediatric cancer cell lines to identify multiple opportunities for drug repurposing: Primary screen for SK-N-MC cells (AID 1347093). Note: potency is the fitted concentration of half-maximal effect. The gist of the method:
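Metabolically active cells were quantified by ATP-dependent luminescence (CellTiter-Glo, 15 min at room temperature) following 48 h treatment. Cells had been plated at 500-1,000 per well and settled for 5 h beforehand.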

A short description of assay [19]: qHTS of pediatric cancer cell lines to identify multiple opportunities for drug repurposing: Confirmatory screen for NB1643 cells (AID 1347109). Note: potency is the fitted concentration of half-maximal effect; nearly all actives have a fitted effect of over 45% in size. The method, boiled down: as §2
A short description of assay [20]: qHTS of pediatric cancer cell lines to identify multiple opportunities for drug repurposing: Confirmatory screen for A673 cells (AID 1347110).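 Note: potency is the fitted concentration of half-maximal effect; cells exposed to compound for 48 h before the viability read; nearly all actives have a fitted effect of over 65% in size.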 The gist of the method:
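Viability was read as ATP luminescence (CellTiter-Glo) after 48 h of compound exposure at 37 C in A673 cells seeded at 500-1,000/well. Titrations reached 46 uM final, with 11 points in the confirmatory screen. Concentration-response curves were fitted directly.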

Inconclusive results are not listed. Active and inactive are the calls of the source. Calls come from the whole dose curve; as a rule, active = well fitted curve in the direction sought with a large enough effect; inconclusive = small, poorly fitted or top-dose-only effect, or another doubt; inactive = no such curve, though single readings can be large; an effect the other way counts as inactive or inconclusive.

Regarding `O=[N+]([O-])c1c(Cl)c(Cl)cc(Cl)c1Cl`, the Potency result in assay [1], in assay [2], in assay [3], in [4], in [5] and in [6] was “inactive” in each case. For the same compound, the Potency entry in assay [7], in assay [8], in [9], in [10], in assay [11] and in assay [12] was “inactive” throughout. The Potency result in [13], in assay [14], in assay [15], in assay [16] and in [17] was “inactive” throughout.
For the compound `CCOC(=O)c1cncn1[C@H](C)c1ccccc1`, the Potency result in [1], in [18], in assay [3], in assay [4], in assay [5] and in assay [6] was “inactive” throughout. Further, the Potency entry in [7], in assay [8], in [9], in assay [10], in [11] and in assay [12] was “inactive” each time. The Potency result in assay [13], in [14], in assay [15] and in assay [17] was “inactive” in each case.
Regarding `C[C@]12CC[C@@H]3[C@@H](CCC4=CC(=O)CC[C@@H]43)[C@@H]1CC[C@@H]2OC(=O)CCc1ccccc1`, the Potency result in [1], in [18], in assay [3], in assay [4], in [5] and in [10] was “inactive” in each case. The Potency result in [11], in assay [12], in assay [13], in assay [14], in assay [15] and in [16] was “inactive” in each case. Further, the Potency entry in [17] was “inactive”. In addition, the Potency in assay [6] is 18.7 µM (active).
For `Cc1[nH]nc2ccc(-c3cncc(OC[C@@H](N)Cc4c[nH]c5ccccc45)c3)cc12`, the Potency is 1.05 µM (active) in assay [1]; 0.264 µM (active) in assay [18]; 1.53 µM (active) in assay [3]; 1.66 µM (active) in assay [4]; 0.304 µM (active) in [7]; 0.166 µM (active) in assay [9]. In addition, the Potency in assay [10] was 1.53 µM (active); in assay [11] it was 2.96 µM (active); in assay [12] it was 1.53 µM (active); in assay [13], 1.48 µM (active); in assay [16], 14.8 µM (active); in [17], 2.64 µM (active). Also, the Potency is 0.737 µM (active) in [19] and 1.47 µM (active) in assay [20]. Moreover, the Potency entry in assay [5] is “inactive”.
`CN1CCN(c2ccc([N+](=O)[O-])c3no[n+]([O-])c23)CC1`: the Potency in assay [1] was 23.5 µM (active); in [2] it was 23.5 µM (active); in [18] it was 18.7 µM (active); in assay [6], 26.4 µM (active); in [12], 34.3 µM (active). Besides, the Potency result in assay [5], in assay [7], in assay [15] and in [16] was “inactive” each time.
On to `O=c1cccc2n1CC1CNC[C@H]2C1`, for which the Potency in [1] was 5.9 µM (active); in assay [2], 4.69 µM (active); in assay [18] it was 4.69 µM (active); in [7], 24.1 µM (active); in assay [9], 2.96 µM (active); in assay [11] it was 3.32 µM (active). In addition, the Potency in assay [13] is 18.7 µM (active); in [17] it was 11.8 µM (active).
Regarding `CC(C)(O)C=CC(=O)[C@](C)(O)[C@H]1[C@H](O)C[C@]2(C)[C@@H]3CC=C4[C@@H](C=C(O)C(=O)C4(C)C)[C@]3(C)C(=O)C[C@@]12C`, the Potency in [1] was 0.209 µM (active); in assay [18], 0.0332 µM (active); in assay [3] it was 1.37 µM (active); in [4], 0.332 µM (active); in [5] it was 0.148 µM (active); in assay [6], 0.105 µM (active). Moreover, the Potency was 0.152 µM (active) in assay [7]; 0.0743 µM (active) in assay [9]; 0.243 µM (active) in [10]; 0.0526 µM (active) in assay [11]; 0.137 µM (active) in assay [12]; 0.166 µM (active) in assay [13]. Moreover, the Potency in assay [16] was 8.33 µM (active); in assay [17], 0.469 µM (active); in assay [19], 0.117 µM (active); in [20] it was 5.22 µM (active).
Turning to `CCOC(=O)Nc1ccc(NCc2ccc(F)cc2)cc1N`, the Potency entry in [1], in assay [3], in assay [4], in assay [5], in assay [6] and in assay [10] was “inactive” each time. For the same compound, the Potency result in [11], in assay [12], in assay [15] and in assay [16] was “inactive” throughout. Also, the Potency is 18.7 µM (active) in assay [2] and 26.4 µM (active) in assay [13].
